# Measured values: PubChem BioAssay (EPA / NIEHS)
# Inconclusive results are not listed. The source made the active and inactive calls. Rule for the calls: active = hit-call score of the fitted dose curve at least 0.9, where 1 is the maximum; inconclusive = response in the unintended direction; inactive = score below 0.9.
# Target: Oxysterols receptor LXR-alpha (Homo sapiens) (UniProt Q13133)
# Experiment: ATG_LXRa_TRANS: Attagene TRANS-FACTORIAL HepG2 Assay for human Liver X Receptor alpha (LXRa) (AID 2282980)
# Conditions: HepG2 Attagene TRANS reporter, LXRa transactivation
# Protocol: ATG_TRANS is a cell-based, multiplexed-readout assay that uses HepG2, a human liver cell line, with measurements taken at 24 hours after chemical dosing in a 24-well plate.ATG_LXRa_TRANS is one of 30 assay component(s) measured or calculated from the ATG_TRANS assay. It is designed to make measurements of mRNA induction, a form of inducible reporter, as detected with fluorescence intensity signals by Reverse transcription polymerase chain reaction (RT-PCR) and Capillary electrophoresis technology.Data from the assay component ATG_LXRa_TRANS was analyzed into 1 assay endpoint. This assay endpoint, ATG_LXRa_TRANS, was analyzed in the positive analysis fitting direction relative to DMSO as the negative control and baseline of activity. Using a type of inducible reporter, measures of mRNA for gain-of-signal activity can be used to understand the reporter gene at the transcription factor-level as they relate to the gene NR1H3. Furthermore, this assay endpoint can be referred to as a primary readout, because this assay has produced multiple assay endpoints where this one serves a reporter gene function. To generalize the intended target to other relatable targets, this assay endpoint is annotated to the nuclear receptor intended target family, where the subfamily is non-steroidal.
# Human liver HepG2 cells are transiently transfected with multiple reporter transcription units (MRTUs) in 6-well plates using FuGene 6 reagent (Roche; 3 ml FuGene/1 mg DNA). The MRTU constructs are regulated by a cis-regulating element (promoter). […] A major difference between the CIS and TRANS system is that in CIS activities of endogenous TFs are measured, whereas the TRANS assay evaluates changes in activities of exogenous, chimeric NR-Gal4 proteins. […] At the end of 24 hour incubation, total RNA was isolated using TriZol reagent (Invitrogen). The isolated RNA is then reverse-transcribed using oligo(dT) primer and Mo-MLV reverse transcriptase (Invitrogen) with DNAse I (Ambion) treatment for 30 min. The one-tenth of the produced cDNA was amplified by PCR using Taq DNA polymerase (Invitrogen) and two reporter sequence-specific primers. The PCR products were fluorescently labeled by primer extension with 6-arboxyfluorescein (6-FAM) 5'-labeled reporter sequence-specific primer (2 min at 95 C, 20 s at 68 C and 10 min at 72 C) and these products were digested with 5U of HpaI (New England Biolabs) for 2h at 37 C. The fragments were purified using Qiaquick PCR columns (Qiagen), analyzed on an ABI 3130xL genetic analyzer (Applied Biosystems) with peak positions identified by using a set of X-rhodamine (ROX)-labeled MapMarker1000 molecular weight standards (BioVentures). The raw capillary electrophoresis data was processed using Attagraph software (Attagene).
# Chain of Oxysterols receptor LXR-alpha (Homo sapiens) (Q13133 whole entry, looked up): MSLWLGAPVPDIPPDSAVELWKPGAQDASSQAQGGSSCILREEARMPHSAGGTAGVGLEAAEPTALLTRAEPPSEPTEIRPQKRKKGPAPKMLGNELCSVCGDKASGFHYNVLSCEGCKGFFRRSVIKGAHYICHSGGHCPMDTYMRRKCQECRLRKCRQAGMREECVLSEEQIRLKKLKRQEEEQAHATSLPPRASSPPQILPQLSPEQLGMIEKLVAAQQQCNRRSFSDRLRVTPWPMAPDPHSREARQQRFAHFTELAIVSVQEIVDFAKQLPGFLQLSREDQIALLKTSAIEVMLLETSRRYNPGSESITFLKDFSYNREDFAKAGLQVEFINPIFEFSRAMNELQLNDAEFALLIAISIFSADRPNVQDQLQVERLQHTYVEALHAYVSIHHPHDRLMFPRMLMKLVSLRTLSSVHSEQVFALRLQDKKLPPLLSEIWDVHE
row,SMILES,outcome
1,NC(=O)CCl,inactive
2,OC(Cc1ccccc1Cl)(Cn1cncn1)C1(Cl)CC1 (stereo not given),inactive
3,C1CCC(C2CCCCC2)CC1,inactive
4,C=C(C)[C@@H]1CC=C(C=O)CC1,inactive
5,C=CCOC(F)(C(F)(F)F)C(F)(F)F,inactive
6,O=[N+]([O-])c1cc([As](=O)(O)O)ccc1O,inactive
7,CC(C)O.CC(C)O.OCCN(CCO)CCO.OCCN(CCO)CCO.[Ti],inactive
8,C=CC(=O)[O][Sn]([CH2]CCC)([CH2]CCC)[CH2]CCC,inactive
9,CCC[CH2][Sn]([CH2]CCC)([CH2]CCC)[CH2]CCC,inactive
10,OC(Cc1ccccc1Cl)(Cn1[nH]cnc1=S)C1(Cl)CC1 (stereo not given),inactive
11,CC(C)(c1ccccc1)c1cc(-n2nc3ccccc3n2)c(O)c(C(C)(C)c2ccccc2)c1,inactive
12,O=C(CCl)Nc1ccccc1,inactive
13,Cc1cc(-c2cc(C)c(N)c(C)c2)cc(C)c1N,inactive
14,CCOP(=O)(OCC)SCCSCC,inactive
15,Cc1ccc2nc3sc(=O)sc3nc2c1,inactive
16,CC(F)(F)CC(F)(F)F,inactive
17,Nc1ccc(Br)cc1,inactive
18,Nc1nc(=S)[nH][nH]1,inactive
19,CC(C=O)Cc1ccc2c(c1)OCO2 (stereo not given),inactive
20,O=[N+]([O-])c1c2ccccc2cc2ccccc12,inactive

row,SMILES,outcome
1,Cc1ccccc1OP(=O)(Oc1ccccc1)Oc1ccccc1,inactive
2,Cl[C@H]1OCCO[C@@H]1Cl,inactive
3,CCCSP(=S)(OCC)Oc1ccc(Cl)cc1Cl (stereo not given),inactive
4,c1ccc2sc(SNC3CCCCC3)nc2c1,inactive
5,Cc1cc(Cl)ccc1OCCCC(=O)O,inactive
6,O=C(O)c1cc(I)cc(I)c1I,inactive
7,COCCl,inactive
8,CC(C)=CC1C(C(=O)OCc2cccc(Oc3ccccc3)c2)C1(C)C (stereo not given),inactive
9,O=C=Nc1ccc(Cl)cc1,inactive
10,O=S(=O)(F)C(F)(F)C(F)(F)C(F)(F)C(F)(F)F,inactive
11,O=[N+]([O-])c1ccccc1O,inactive
12,COc1ccccc1N,inactive
13,O=c1[nH]c(=O)n(Cl)c(=O)n1Cl,inactive
14,O=C/C(Cl)=C(/Cl)C(=O)O,inactive
15,COP(=S)(OC)Oc1cc(Cl)c(I)cc1Cl,inactive
16,CC[N+](CC)(CC)CC,inactive
17,Fc1cccc(Cl)c1CCl,inactive
18,CCOc1cc(C=O)ccc1O,inactive
19,O=C(NC(=O)c1c(F)cccc1F)Nc1ccc(Cl)cc1,inactive
20,CCCCCCCCBr,inactive
